Data on 14 molecules can be found in PubChem BioAssay (EPA / NIEHS).

Activity calls are given as the source filed them. Rule for the calls: active = hit-call score of the fitted dose curve at least 0.9, where 1 is the maximum; inactive = score below 0.9.

The test is described as follows: CCTE_Padilla_ZF_Score.Spine: CCTE's 144 Hour Post-fertilization zebrafish Assay Score for Spine Malformation, Padilla Lab (AID 2284407). The method, then:
CCTE_Padilla_ZF_Phenotype_Score is a whole embryo, multiplexed assay using zebrafish ova exposed for 144 hours post fertilization on a 96-well plate.CCTE_Padilla_ZF_Score.Spine is one of one assay component(s) measured or calculated from the CCTE_Padilla_ZF_Phenotype_Score assay. It is designed to make measurements of zebrafish development as detected with brightfield microscopy of developing zebrafish embryos.Data from the assay component CCTE_Padilla_ZF_Score.Spine was analyzed into 1 assay endpoints. This assay endpoint, CCTE_Padilla_ZF_Score.Spine, was analyzed in the positive analysis fitting direction relative to DMSO as the negative control and baseline of activity. Using a type of viability reporter, gain-of-signal activity can be used to understand changes in developmentals as they relate to the whole embryo. To generalize the intended target to other relatable targets, this assay endpoint is annotated to the zebrafish development intended target family, where the subfamily is body axis morphogenesis.
Zebrafish husbandry: Wild type adult zebrafish (Danio rerio; undefined outbred stock obtained from Aquatic Research Organisms, Hampton, NH, 03842) were housed in an AAALAC-approved animal facility at 28C with a 14:10 h light: dark cycle (lights on at 08:30 h). Adult fish (2-3 females per male; density = 15-20 adults per tank) were kept in one of several 9-liter (L) flow-through colony tanks (Aquaneering Inc., San Diego, CA). All adults in a colony tank were placed in a 2 L (static) breeding tank (Aquatic Habitats, Apopka, FL) one hour prior to light onset. Typically, adults from two to three colony tanks were mated on the same day. Two hours after light onset the adults were returned to the colony tank. All embryos were gathered from each breeder tank, pooled, and placed in a 28C water bath for 2 h, followed by two washes with 0.06% bleach (v/v) in 10% Hanks' Balanced Salt Solution (13.7 mM NaCl 0.54 mM KCl, 25 uM Na2HPO4, 130 uM CaCl2 100 um MgSO4 and 420 um NaHCO3,), hereafter referred to as Hanks' solution, for 5 min in order to remove any residual bacteria or fungi. Immediately following washing, the embryos were examined, and healthy embryos were separated from dead or unfertilized eggs and moved into fresh Hanks'. Chemical exposures: Zebrafish embryos were exposed in 96-well plates. Between 6- and 8-hours post fertilization (hpf), healthy embryos (with chorions) were transferred, one embryo per well, into 96 well (0.5 mL) microtiter plates (Cell Culture-Treated, Flat-Bottom Microplate 96 well [Corning Costar, Kennebunk, ME; Cat 09-761-145]) filled with 200 uL of Hanks' solution. A random number generator was used to assign the order in which the rows of embryos were plated in 96 well plates each week. After plating, the embryos were dosed with 0.8 uL of the chemical dosing solution then immediately sealed with AlumaSeal II (Excel Scientific Inc, Victorville, CA) to prevent volatilization of the chemicals, and then placed in a leakproof secondary container. These containers were placed in an incubator maintained on a 14:10 h light: dark cycle at 26C for rearing. On 5 dpf, live larvae were gently moved out of the plate with test chemicals and into a new 96 well mesh plate (Millipore Corp., Bedford, MA) with just the Hanks' solution. Once within the mesh well plate, the animals were rinsed with 400 uL of fresh Hanks' three times, and then the plates were covered with a non-adhesive material (Microseal A, BioRad, Hercules, CA), plate lid added, and then plate sides wrapped in Parafilm (PM992, Bermis Company, Neenah, WI), and returned to the incubator. […]
For the molecule `O=C(O)C(F)(F)C(F)(F)C(=O)O`, the molecule was classed as inactive.
For `OCC(F)(F)OC(F)(F)C(F)(F)OC(F)(F)C(F)(F)OC(F)(F)CO`, the molecule was classed as inactive.
As for `COC(=O)C(F)(F)C(F)(F)OC(F)(C(F)(F)F)C(F)(F)OC(F)=C(F)F` (centres undefined), the molecule was called inactive.
As for `O=S(=O)(F)C(F)(F)C(F)(F)C(F)(F)C(F)(F)C(F)(F)C(F)(F)C(F)(F)C(F)(F)F`, the result was inactive.
Then `O=C(O)C(F)(F)OC(F)(F)C(F)(F)OC(F)(F)C(=O)O`, with “inactive”.
On to `O=C(O)C=CC(F)(C(F)(F)F)C(F)(F)F`, for which the outcome was inactive.
Consider `OCC(F)(F)OC(F)(F)C(F)(F)OC(F)(F)C(F)(F)OC(F)(F)F`, for which the molecule was classed as inactive.
Then `O=C(O)C(F)(F)OC(F)(F)C(F)(F)OC(F)(F)F`, with “inactive”; and `OCC(F)(F)OC(F)(F)C(F)(F)OC(F)(F)CO`, with “inactive”; and `NC(=O)C(F)(F)C(F)(F)F`, with “inactive”.
Take `FC(F)(F)C(F)(C(F)(F)F)C(F)(F)C(F)(F)CC1CO1` (centres undefined): the result was inactive.
In the case of `CC(O)C(F)(F)C(F)(F)F` (centres undefined), the molecule was classed as inactive.
For `O=C(O)C(F)(OC(F)(F)C(F)(F)C(F)(F)F)C(F)(F)F` (centres undefined), the result was inactive.
As for `C=CC(=O)OCC(F)(F)C(F)F`, the entry is “inactive”.
